From PubChem BioAssay (NCATS) come the findings set out here.

Calls of active or inactive are those of the source. Calls follow the shape of the dose curve; as a rule, active = well fitted curve in the direction sought with a large enough effect; inactive = no such curve, though single readings can be large or run the other way.

Sequence of Alpha-galactosidase A (Homo sapiens) (P06280 whole entry, looked up): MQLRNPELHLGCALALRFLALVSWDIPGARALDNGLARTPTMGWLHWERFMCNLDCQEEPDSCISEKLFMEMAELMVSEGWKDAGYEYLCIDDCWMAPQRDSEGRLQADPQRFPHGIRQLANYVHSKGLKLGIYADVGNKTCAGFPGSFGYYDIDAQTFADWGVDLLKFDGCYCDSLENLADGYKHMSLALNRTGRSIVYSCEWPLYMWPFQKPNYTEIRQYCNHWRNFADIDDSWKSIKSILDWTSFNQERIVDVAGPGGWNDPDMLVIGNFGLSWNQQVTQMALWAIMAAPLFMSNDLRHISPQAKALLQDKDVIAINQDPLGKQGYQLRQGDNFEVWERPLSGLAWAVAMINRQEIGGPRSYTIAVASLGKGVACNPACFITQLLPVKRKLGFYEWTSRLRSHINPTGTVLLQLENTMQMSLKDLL

The experiment deals with Alpha-galactosidase A (Homo sapiens) (UniProt P06280). Briefly: Counterscreen for Glucocerebrosidase Inhibitors: qHTS Assay for Human alpha-Galactosidase at pH 4.5 (AID 992). Particulars: purified enzyme, fluorogenic substrate; series mostly up to 76.9 µM. The text has this:
NIH Chemical Genomics Center [NCGC]
NIH Molecular Libraries Screening Centers Network [MLSCN]
PI Name: Zheng, Wei [NIH]
Alpha-galactosidase is a homodimeric glycoprotein that hydrolyzes the terminal alpha-galactosyl moieties from glycolipids and glycoproteins. Deficiency of this enzyme results in Fabry Disease with progressive accumulation of globotriaosylceramide and other glycosphingolipids in vascular endothelial cells that causes renal failure, myocardial infarction and stroke, and premature death in patients. It has reported that the improper folding and trafficking of alpha-galactosidase resulted from the genetic mutations may account for a significant numbers of Fabry patients. […] We optimized this alpha-galactosidase assay in 1536-well plate format for identifying the novel small molecule inhibitors with the structures other than the sugar analogs in order to develop the new pharmacological chaperones.
NCGC Assay Protocol Summary:
This is a fluorogenic enzyme assay with 4-Methylumbelliferyl alpha-D-galactopyranoside as the substrate and human […] as the enzyme preparation. Upon the hydrolysis of this fluorogenic substrate, the resulting product, […]. 4-Methyllumbelliferone, can be excited at 365 nm and emits at 440 nm which can be detected by a standard fluorescence plate reader. Data were normalized to the controls for basal activity (without enzyme) and 100% activity (with enzyme). In the AC50 values were determined from concentration-response data modeled with the standard Hill equation.
Assay buffer: 50 mM citric acid, 0.005% Tween-20, pH 4.5. (pH 4.5 is an optimal condition for this enzyme assay)
1536-well assay protocol for the human alpha-galactosidase:
(1) Add 2 ul/well of enzyme (2 nM final)
(2) Add 23 nL compounds in DMSO solution. The final titration was 0.7 nM to 77 uM.
(3) Add 1 ul of substrate (80 uM final)
(4) Incubate at room temperature for 20 min.
(5) Add 2 ul stop solution (1M NaOH and 1M Glycine mixture, pH 10)
(6) Detect the assay plate in a ViewLux plate reader (PerkinElmer) with Ex=365 nm and Em=440nm.
Keywords: Alpha-galactosidase, Fabry Disease, pharmacological chaperone, chaperone therapy, high throughput screening, alpha-galactosidase inhibitor, MLSMR, MLSCN, NIH Roadmap, qHTS and NCGC
On the technique in general: A counterscreen serves to expose hits that act by an unwanted route or on another target.
With `CC(=O)N[C@@H](C(=O)O)C(C)(C)SN=O`, the molecule was classed as inactive.
Take `CSc1ccc2c(c1)[C@H](N1CCN(C)CC1)Cc1ccccc1S2`: the molecule was called inactive.
Consider `NCCCCCCNS(=O)(=O)c1cccc2c(Cl)cccc12`, for which the result was inactive.
As for `CC#CCOC(=O)c1c(C)nc2sc3c(c2c1N)CC[C@@H](O)C3`, the outcome was inactive.
With `CC(N)=NCc1cccc(CN)c1`, the call was inactive.
With `CC#C[C@]1(O)CC[C@H]2[C@@H]3CCC4=CC(=O)CCC4=C3[C@H](c3ccc(N(C)C)cc3)C[C@@]21C`, the call was inactive.
Turning to `C1CCC(N=C(NC23CC4CC(CC(C4)C2)C3)N2CCOCC2)CC1`, the molecule was called inactive.
`N[C@H](Cc1ccc(Cl)cc1)C(=O)O`: the call was inactive.
Under `CC1=C(\C=C/C(C)=C/C=C\C(C)=C\C(=O)O)C(C)(C)CCC1` stands “inactive”; under `CC(N)=NCCCC[C@H](N)C(=O)O`, “inactive”.
With `O=C(Nc1cc(C(=O)Nc2ccc(S(=O)(=O)O)cc2S(=O)(=O)O)cc(C(=O)Nc2ccc(S(=O)(=O)O)cc2S(=O)(=O)O)c1)Nc1cc(C(=O)Nc2ccc(S(=O)(=O)O)cc2S(=O)(=O)O)cc(C(=O)Nc2ccc(S(=O)(=O)O)cc2S(=O)(=O)O)c1` the entry was “inactive”; with `C[C@@](N)(C(=O)O)c1ccc(C(=O)O)cc1`, “inactive”.
Under `CC[N+](CC)(CC)CC` stands “inactive”; under `Cc1cccc(/C=C\c2ccccc2)n1`, “inactive”; under `C[C@@H]1C[C@@H]2[C@H]3CCC4=CC(=O)C=C[C@]4(C)[C@]3(F)[C@@H](O)C[C@@]2(C)[C@@]1(O)C(=O)CO`, “inactive”.
Take `CNC(=O)Oc1ccc2c(c1)[C@@]1(C)CCN(C)[C@@H]1N2C`: the molecule was called inactive.
In the case of `N[C@H](C(=O)O)[C@@H]1C[C@@H]1C(=O)O`, the call was inactive.
With `C[C@H](N=C(NC#N)Nc1ccncc1)C(C)(C)C`, the result was inactive.
For the molecule `O=C1N=C(O)CN1/N=C\c1ccc(-c2ccc([N+](=O)[O-])cc2)o1`, the result was inactive.
With `CC(C)NC[C@@H](O)COc1ccc(CCOCC2CC2)cc1`, the outcome was inactive.
Under `CC(N)=NCCC[C@H](N)C(=O)O` stands “inactive”.
For `CCOC(=O)C1=C(C)NC(C)=C(C(=O)OC)[C@H]1c1cccc([N+](=O)[O-])c1`, the outcome was inactive.
On to `COC(=O)C1=C(C)NC(C)=C([N+](=O)[O-])[C@H]1c1ccccc1C(F)(F)F`, for which the result was inactive.
With `N[C@]1(C(=O)O)CCc2cc(C(=O)O)ccc21`, the outcome was inactive.
For `CO[C@]1(C2=NCCN2)COc2ccccc2O1`, the molecule was called inactive.
With `NC(N)=NN=Cc1c(Cl)cccc1Cl` the entry was “inactive”; with `CN(C)CCCCSC(=N)N`, “inactive”.
As to `CC(C)(C)NC[C@H](O)COc1cccc2[nH]c(=O)[nH]c12`, the call was inactive.
With `Fc1cccc(/C=N\N=C/c2cccc(F)c2)c1`, the call was inactive.
As for `COc1cc2c(cc1C(F)(F)F)N(C(=O)Nc1cc(F)cc(-c3cccnc3)c1)CC2`, the molecule was called inactive.
For the molecule `COc1ccc(CCN(C)CCC[C@@](C#N)(c2ccc(OC)c(OC)c2)C(C)C)cc1OC`, the result was inactive.
Regarding `N[C@@H](CO)C(=O)O`, the molecule was classed as inactive.
For `COc1ccc2c(c1)c(CC(=O)N1CCOCC1)c(C)n2C(=O)c1ccc(Cl)cc1`, the molecule was called inactive.
Consider `CC(C)(C)NC[C@H](O)c1ccc(O)c(CO)c1`, for which the molecule was classed as inactive.
Turning to `CCCCOc1cc(C[C@@H]2CNC(=O)N2)ccc1OC`, the molecule was classed as inactive.
`CCn1ccnc1C[C@@H]1COc2ccccc2O1`: the call was inactive.
Turning to `Cn1cnc2c(NC3CCCC3)ncnc21`, the outcome was inactive.
On to `C[C@@H]1CCN=C(N)S1`, for which the call was inactive.
With `O=C(OCCN1CCCCC1)c1c[nH]c2ccccc12` the entry was “inactive”; with `COc1cc2nc(N3CCN(C(=O)[C@H]4CCCO4)CC3)nc(N)c2cc1OC`, “inactive”.
